Here are results for 12 molecules from PubChem BioAssay (NCATS).

A short description of assay [1]: qHTS assay for small molecule agonists of the antioxidant response element (ARE) signaling pathway measured by Nrf2-dependant transcriptional activity - cell viability counter screen (AID 720653; active means well fitted curve in the direction sought with a large enough effect in the repeat runs; an effect the other way counts as inactive or inconclusive; further: on the % scale 0 is the no-effect control and ±100 the full control effect). The following applies: ARE-bla HepG2 viability, CellTiter-Glo ATP luminescence, 16 h; max response: stronger effect = lower value. The method in brief: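 ARE-bla HepG2 cells (2,000/well) rested 5 hrs at 37C/5% CO2, then exposed to compounds in DMSO for 16 hrs. Viability was read in the same wells as intracellular ATP by luminescence, 30 min at room temperature after reagent addition.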

The target of assay [2] is T1, Hexokinase-4 (Homo sapiens) + Glucokinase regulatory protein (Homo sapiens) (UniProt P35557+Q14397). As to the kind of experiment: qHTS assay for inhibitors of recombinant human GCK-GKRP interaction: Diaphorase-coupled assay (AID 743205; active means well fitted curve in the direction sought with a large enough effect; an effect the other way counts as inactive or inconclusive). The method in brief: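 Compounds pre-incubated 20 min with substrate, then 10 nM GST-GCK with 10 nM FLAG-GKRP added. GCK activity coupled via G6PDH and diaphorase to resorufin (5 mM glucose, 0.4 mM ATP, 0.15 mM NADP+, pH 7.6), read kinetically over 30 minutes at Ex 525/Em 590 nm.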
T1 sequence (P35557 whole entry, looked up): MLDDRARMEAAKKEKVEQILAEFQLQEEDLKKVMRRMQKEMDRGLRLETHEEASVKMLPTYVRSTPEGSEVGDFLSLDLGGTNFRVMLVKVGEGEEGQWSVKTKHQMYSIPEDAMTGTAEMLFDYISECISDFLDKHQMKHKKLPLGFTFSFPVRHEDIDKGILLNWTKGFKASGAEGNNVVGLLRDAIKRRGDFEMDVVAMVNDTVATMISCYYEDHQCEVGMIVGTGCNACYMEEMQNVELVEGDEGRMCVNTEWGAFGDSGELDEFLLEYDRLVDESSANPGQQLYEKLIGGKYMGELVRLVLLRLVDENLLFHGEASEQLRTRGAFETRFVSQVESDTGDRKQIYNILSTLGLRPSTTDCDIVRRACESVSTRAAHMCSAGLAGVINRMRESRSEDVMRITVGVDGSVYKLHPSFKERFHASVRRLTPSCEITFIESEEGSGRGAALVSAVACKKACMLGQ
T1 sequence (Q14397 whole entry, looked up): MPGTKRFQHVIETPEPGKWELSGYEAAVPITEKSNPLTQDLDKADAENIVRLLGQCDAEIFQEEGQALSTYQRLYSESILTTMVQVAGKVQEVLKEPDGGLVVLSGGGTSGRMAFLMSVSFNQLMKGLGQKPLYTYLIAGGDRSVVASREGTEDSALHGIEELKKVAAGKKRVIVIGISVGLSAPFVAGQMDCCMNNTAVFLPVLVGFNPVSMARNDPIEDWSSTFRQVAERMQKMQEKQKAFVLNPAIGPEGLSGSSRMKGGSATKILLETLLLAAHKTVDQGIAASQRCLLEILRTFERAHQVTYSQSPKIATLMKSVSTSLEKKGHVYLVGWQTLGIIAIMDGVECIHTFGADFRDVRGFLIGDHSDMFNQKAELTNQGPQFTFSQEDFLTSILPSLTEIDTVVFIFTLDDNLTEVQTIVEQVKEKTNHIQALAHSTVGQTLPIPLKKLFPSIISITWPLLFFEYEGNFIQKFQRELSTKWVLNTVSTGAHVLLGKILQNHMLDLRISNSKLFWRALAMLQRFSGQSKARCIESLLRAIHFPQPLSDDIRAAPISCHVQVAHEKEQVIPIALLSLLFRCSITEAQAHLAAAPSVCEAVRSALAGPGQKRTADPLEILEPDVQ
On the technique in general: Quantitative high-throughput screening tests each substance at several concentrations.

The target of assay [3] is T1, Hexokinase-4 (Homo sapiens) + Glucokinase regulatory protein (Homo sapiens). As to the kind of experiment: qHTS assay for inhibitors of recombinant human GCK-GKRP interaction: ADP-Glo assay (AID 743206; active means well fitted curve in the direction sought with a large enough effect; an effect the other way counts as inactive or inconclusive;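 further: plate controls were DMSO plus enzyme for no effect and no enzyme for full effect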). The gist of the method: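 GST-GCK and FLAG-GKRP (15 nM each in the dispensed mix, with 2 uM S6P) react with 0.4 mM ATP and 5 mM glucose (final) in Hepes pH 7.6 for 60 min at room temperature. ADP is measured by ADP-Glo luminescence.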

Assay [4] shares this target. As to the kind of experiment: qHTS assay for inhibitors of recombinant human GCK-GKRP interaction: HTRF assay (AID 743207; active means well fitted curve in the direction sought with a large enough effect; an effect the other way counts as inactive or inconclusive;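 further: 0% = DMSO with GCK present and -100% = DMSO wells lacking GCK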). The method in brief: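 HTRF binding of 5 nM GST-GCK and 5 nM FLAG-GKRP with 2 uM S6P in pH 7.1 Hepes buffer (MgCl2, KCl, DTT, Tween 20, BSA). Anti-FLAG XL665 and anti-GST donor added, 60 min at room temperature; 665/615 nm read, normalized to with- and without-GCK controls.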

Assay [5] can be described thus: qHTS assay for cell viability of the p53RE-bla HCT-116 cell line (AID 743292; active means well fitted curve in the direction sought with a large enough effect; an effect the other way counts as inactive or inconclusive; further: on the % scale 0 is the no-effect control and ±100 the full control effect; nearly all actives have a fitted effect of over 55% in size). The gist of the method: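 Intracellular ATP of p53RE-bla HCT-116 cells measured by luciferase luminescence following 16 h compound incubation at 37 C; DMSO-only wells served as vehicle controls.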
The nature of assay [6]: qHTS profiling of the MIPE4 collection as inhibitors of Plasmodium falciparum (3D7) proliferation (AID 743344).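 Further: scaled between DMSO vehicle wells and 0.29 µM artemisinin as full inhibition.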 The following applies: P. falciparum 3D7 in erythrocytes, SYBR Green DNA fluorescence, 72 h; at 28.5 µM (top of the series) unless noted. The method in brief: (§1)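 Erythrocytes infected with P. falciparum (0.3% parasitemia, 2.5% hematocrit) incubated with compounds 72 h at 37 C, 5% CO2. Lysis with saponin/Triton buffer containing SYBR Green I, overnight at room temperature in the dark; DNA fluorescence (485/535 nm) normalised to 0.29 uM artemisinin and DMSO.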

A short description of assay [7]: High-throughput drug toxicity screening in the BPDCN cell line Cal-1 (AID 1224825). The following applies: Cal-1 BPDCN cell viability, qHTS; at 45.8 µM (top of the series) unless noted. The method in brief:
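Exponentially growing Cal-1 cells, 500 per well in phenol red-free RPMI with 10% FBS, were exposed to compounds for 48 h at 37 °C, 5% CO2. Viability was read by CellTiter-Glo luminescence and normalised to DMSO (100%) and 9.2 uM bortezomib (0%).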

Assay [8] is described as follows: qHTS assay for measurement of the activity of small molecule inhibitors on Zika virus induced Caspase-3 activity in human iPSC derived neural progenitor cells (hNPCs) (AID 1224857; active means well fitted curve in the direction sought with a large enough effect; an effect the other way counts as inactive or inconclusive; further: nearly all actives have a fitted effect of over 65% in size; further: potency means the concentration at half of the fitted maximal effect). The method in brief: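 Percent inhibition of virus-induced caspase-3/7 luminescence (Caspase-Glo), scaled between uninfected cells and Zika-infected cells. hNPCs received compound 1 hr before ZIKV at 2 FFU/cell, with 6 hours infection at 37 C.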

Assay [9] can be described thus: qHTS Screen of the MIPE 4.0 Collection Against Ewings Sarcoma (RDES) (AID 1259252; active means well fitted curve in the direction sought with a large enough effect; an effect the other way counts as inactive or inconclusive; further: potency means the concentration at half of the fitted maximal effect; nearly all actives have a fitted effect of over 35% in size). The gist of the method: (§2)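 Measured: ATP luminescence (CellTiter-Glo) 10 min after reagent addition, following 48 h drug treatment. Relative luciferase units converted to percent activity, with no-cell wells as full and DMSO wells as zero inhibition.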
Assay [10] is described as follows: qHTS Screen of the MIPE 4.0 Collection Against Ewings Sarcoma (EW8) (AID 1259255; active means well fitted curve in the direction sought with a large enough effect; an effect the other way counts as inactive or inconclusive; further: nearly all actives have a fitted effect of over 35% in size; further: potency means the concentration at half of the fitted maximal effect;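 on viability: 100% = DMSO-treated cells and 0% = medium-only wells without cells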). The gist of the method:
as §2

A short description of assay [11]: qHTS profiling of the MIPE4 collection as inhibitors of Plasmodium falciparum (DD2) proliferation (AID 743345). The following applies: P. falciparum Dd2 in erythrocytes, SYBR Green DNA, 72 h; at 28.5 µM (top of the series) unless noted. The gist of the method: as §1
Assay [12] can be described thus: qHTS profiling of the MIPE4 collection as inhibitors of Plasmodium falciparum (DD2) proliferation (Rep 2) (AID 743346). The following applies: P. falciparum Dd2 in erythrocytes, SYBR Green DNA, 72 h; at 28.5 µM (top of the series) unless noted. The gist of the method: as §1
Assay [13] in a line: High-throughput drug toxicity screening in the BPDCN cell line Gen2.2 (AID 1224824).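 Further: cells exposed to compounds for 48 h before reading.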 The following applies: Gen2.2 BPDCN cells; at 45.8 µM (top of the series) unless noted. The method in brief: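 Gen2.2 cells, 500 per well in phenol red-free RPMI with 10% FBS, exposed to compounds 48 h at 37 C, 5% CO2; viability by CellTiter-Glo luminescence. Percent activity scaled to DMSO (100%) and 9.2 uM bortezomib final (0%).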

Assay [14] in a line: qHTS profiling of the MIPE4 collection as inhibitors of Plasmodium falciparum (HB3) proliferation (AID 743347).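 Further: plate controls were DMSO vehicle wells for no effect and artemisinin wells for full effect.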 The following applies: P. falciparum HB3 in erythrocytes, SYBR Green DNA, 72 h; at 28.5 µM (top of the series) unless noted. The method in brief: as §1
A short description of assay [15]: qHTS assay for measurement of the activity of small molecule inhibitors on Zika virus induced Caspase-3 activity in human astrocytoma cells (AID 1224859; active means well fitted curve in the direction sought with a large enough effect; an effect the other way counts as inactive or inconclusive;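 further: plate controls were ZIKV-infected untreated cells for no effect and uninfected cells for full effect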). The method in brief: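 Luminescent caspase-3/7 read-out (30 min reagent, room temperature) in human SNB-19 cells infected 6 h with ZIKV (2 FFU/cell) after 1 h compound pre-incubation; Data were normalised to uninfected and infected wells.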

Assay [16] is described as follows: qHTS Screen of the MIPE 4.0 Collection Against Ewings Sarcoma (TC71) (AID 1259253; active means well fitted curve in the direction sought with a large enough effect; an effect the other way counts as inactive or inconclusive; further: potency means the concentration at half of the fitted maximal effect; nearly all actives have a fitted effect of over 40% in size). The method in brief: as §2

“And” between values parts separate entries of the source, which are not always exact repeats. Identical values can stand only once. Inconclusive results are not listed. The source made the active and inactive calls. Unless noted, how the calls were made is not given here.

Take `O=c1c(-c2ccc(O)cc2)coc2cc(O)ccc12`: the max response in [1] was -5.4% (inactive) and -12% (inactive). The outcome in [2], in [3] and in assay [4] was inactive. For the same molecule, the Potency result in [5] and in assay [10] was “inactive” in each case. Further, the parasite growth, % of DMSO control in assay [6] is 100%. The viability (% of control) in [7] amounted to 109%. The Potency in assay [8] was 11.2 µM (active); in assay [9], 11.8 µM (active).
For the molecule `Clc1ccc(COC(Cn2ccnc2)c2ccc(Cl)cc2Cl)cc1` (configuration not stated), the parasite growth, % of DMSO control in assay [6] turned out to be 5.45%. Besides, the parasite growth remaining, % of DMSO control (lower = more inhibition) in [11] was 6.85%. Moreover, the parasite growth, % of control (lower = inhibition) in assay [12] was 9.72%. For the same molecule, the cell viability, % of control (lower = more cytotoxic) in assay [13] came to 115%. In addition, in [7], the viability (% of control) came out at 70.1%.
For `N#C[C@H]1C[C@H]2C[C@@H]2N1C(=O)[C@@H](N)C12CC3CC(CC(O)(C3)C1)C2`, in assay [6], the parasite growth, % of DMSO control turned out to be 97.9%. Also, in assay [11], the parasite growth remaining, % of DMSO control (lower = more inhibition) turned out to be 103%. The same molecule registered a growth, % of control in assay [14] of 69.2%. Moreover, in assay [7], the viability (% of control) worked out at 100%. The Potency entry in [8] and in [15] was “inactive” in each case.
For `Cc1c(O)cccc1C(=O)N[C@@H](CSc1ccccc1)[C@H](O)CN1C[C@H]2CCCC[C@@H]2C[C@@H]1C(=O)NC(C)(C)C`, the parasite growth, % of DMSO control in [6] was found to be 10.1%. Further, in assay [12], the parasite growth, % of control (lower = inhibition) was 37.7%. In [14], this molecule gave a growth, % of control of 15.7%. The viability (% of control) in assay [7] is 4.13%. For the same molecule, the Potency result in assay [15] is “inactive”. Further, the Potency in assay [16] was 20.9 µM (active); in assay [10], 23.5 µM (active).
With `O=C1NC(=O)C(=Cc2ccc3nccnc3c2)S1`, the parasite growth, % of DMSO control in assay [6] amounted to 56.7% [at 9.64 µM]. In addition, in [11], the parasite growth remaining, % of DMSO control (lower = more inhibition) was 92.6% [at 9.64 µM]. Besides, in assay [12], the parasite growth, % of control (lower = inhibition) amounted to 114% [at 9.64 µM]. In assay [14], this molecule displayed a growth, % of control of 88.4% [at 9.64 µM]. Further, the viability (% of control) in [7] was determined as 44.1% [at 23.2 µM]. Further, the Potency in assay [8] is 14.4 µM (active); in assay [9], 14.4 µM (active); in [16] it was 11.5 µM (active); in assay [10], 9.11 µM (active).
With `CC(C)(C)OC(=O)N[C@H]1CCCCCC=C[C@@H]2C[C@@]2(C(=O)NS(=O)(=O)C2CC2)NC(=O)[C@@H]2C[C@@H](OC(=O)N3Cc4cccc(F)c4C3)CN2C1=O`, the parasite growth, % of DMSO control in [6] turned out to be 11.7%. Further, in assay [11], the parasite growth remaining, % of DMSO control (lower = more inhibition) was 40.6%. The molecule further gave a growth, % of control in [14] of 4.63%. The viability (% of control) in assay [7] turned out to be 99.3%. Moreover, the Potency entry in assay [8] and in assay [15] was “inactive” in each case.
In turn, `CC[C@@H]1C=C(C)C[C@H](C)C[C@H](OC)[C@H]2O[C@@](O)(C(=O)C(=O)N3CCCC[C@@H]3C(=O)O[C@H](C(C)=C[C@@H]3CC[C@H](Cl)[C@H](OC)C3)[C@H](C)[C@@H](O)CC1=O)[C@H](C)C[C@H]2OC` registered a parasite growth, % of DMSO control in assay [6] of 27.5%. For the same molecule, in assay [11], the parasite growth remaining, % of DMSO control (lower = more inhibition) stood at 6.74%. In addition, the parasite growth, % of control (lower = inhibition) in assay [12] amounted to 17.3%. Further, in assay [14], the growth, % of control stood at 64.6%. Also, the viability (% of control) in assay [7] was 20.8%. Also, the Potency result in assay [8] and in [15] was “inactive” each time.
In turn, `O=C(OCC#CCSc1nnc(-c2cccc3ccccc23)o1)c1cc2ccccc2s1` returned a parasite growth, % of DMSO control in assay [6] of 49.1%. For the same molecule, in [12], the parasite growth, % of control (lower = inhibition) is 64.2%. In assay [14], this molecule registered a growth, % of control of 44.7%. Further, the viability (% of control) in assay [7] is 118%. In addition, the Potency entry in [8], in [15] and in assay [10] was “inactive” throughout.
With `O=C(Nc1c(Cl)cncc1Cl)c1ccc(OC(F)F)c(OCC2CC2)c1`, the parasite growth remaining, % of DMSO control (lower = more inhibition) in [11] is 100%. The parasite growth, % of control (lower = inhibition) in assay [12] stood at 67.9%. For the same molecule, in assay [7], the viability (% of control) came out at 105%. Further, the Potency result in [8], in [15] and in assay [10] was “inactive” throughout.
As to `CC1(C)CCC[C@@]2(C)[C@@H]1CC[C@@]1(C)OC(=O)C[C@H]21`, the parasite growth, % of DMSO control in assay [6] amounted to 81.6%. Further, the parasite growth remaining, % of DMSO control (lower = more inhibition) in assay [11] came to 136%. Moreover, the parasite growth, % of control (lower = inhibition) in assay [12] came out at 56.5%. The growth, % of control in assay [14] worked out at 64.8%. In [7], the viability (% of control) turned out to be 102%. Further, the Potency entry in [8] and in assay [15] was “inactive” in each case.
In the case of `N[C@H](CSC(c1ccccc1)(c1ccccc1)c1ccccc1)C(=O)O`, in [6], the parasite growth, % of DMSO control is 10.7%. Also, the parasite growth remaining, % of DMSO control (lower = more inhibition) in assay [11] is 86.8%. Besides, the parasite growth, % of control (lower = inhibition) in assay [12] came to 16.2%. Also, in [14], the growth, % of control was found to be 4.68%. The viability (% of control) in assay [7] was found to be 12%. In [15], the Potency entry was “inactive”.
`C[C@H](NC(=O)c1sccc1OCc1ccc(Cl)cc1)c1ccccc1` yielded a parasite growth, % of DMSO control in assay [6] of 13.9%. Moreover, the parasite growth remaining, % of DMSO control (lower = more inhibition) in assay [11] is 14.8%. The parasite growth, % of control (lower = inhibition) in assay [12] worked out at 10.7%. In addition, the growth, % of control in assay [14] amounted to 3.82%. Besides, the viability (% of control) in [7] amounted to 45.5%. Also, the Potency entry in assay [15] is “inactive”.
